This is an account of results in PubChem BioAssay (NCI).

Holding throughout (experiment): NCI-60 one-dose screen, 48 h (100 = growth as untreated, 0 = no growth, -100 = all killed)
What all share (details): 10 µM unless noted

In experiment [1] the test system is K-562 leukemia.
The subject of experiment [2] is MALME-3M melanoma.
Experiment [3] concerns MDA-MB-231 breast.
The subject of experiment [4] is RXF 393 renal.
For experiment [5], the system named is SF-268 CNS.
The test system of experiment [6] is SF-295 CNS.
The subject of experiment [7] is SF-539 CNS.
The subject of experiment [8] is UACC-257 melanoma.
Experiment [9] deals with M14 melanoma.
Experiment [10] deals with HCT-15 colon.
Experiment [11] relates to HT29 colon.
The subject of experiment [12] is SNB-75 CNS.
The test system of experiment [13] is SNB-19 CNS.
Experiment [14] deals with U251 CNS.
Experiment [15] deals with PC-3 prostate.
Experiment [16] relates to SK-MEL-5 melanoma.
For experiment [17], the system named is UACC-62 melanoma.
The subject of experiment [18] is SK-MEL-28 melanoma.
The subject of experiment [19] is SK-MEL-2 melanoma.

This is part of a sample that, as a whole, favours compounds with a hit. Of some 83,000 tested, about 20% had one in any assay.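 The test compound was applied at a single concentration to cells in 96-well plates for 48 hours, and percent growth was recorded.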 A number with no mark means an inactive call. Active and inactive are the calls of the source. The calls were made as follows: active = growth percent below 10; inactive = the rest.

Turning to `N/C(=N\c1nc2c(Br)cccc2s1)C(Br)Br`, the growth in experiment [1] was 3.75% (active); in experiment [2], -36.7% (active); in experiment [3] it was -9.45% (active); in experiment [4], -51.1% (active); in experiment [5], 49.2%; in experiment [6], 11.8%. Further, the growth is -28.3% (active) in [7]; 51.4% in experiment [8]; 10.9% in experiment [9]; -27.7% (active) in experiment [10]; -11.3% (active) in [11]; -0.636% (active) in experiment [12]. Further, the growth was 27.7% in [13]; -28.2% (active) in experiment [14]; 13.5% in experiment [15]; 68.3% in experiment [16]; -5.13% (active) in [17]; -5.02% (active) in [18]. The growth in [19] is -42.1% (active).
Regarding `O=C(CSc1nc2sc3c(c2c(=O)n1-c1ccc(Cl)cc1)CCCC3)NNC(=O)Nc1cccc(C(F)(F)F)c1`, the growth in experiment [1] is 13.1%; in experiment [2], 29.8%; in [3] it was 59%; in [4], 81.7%; in experiment [5], 40.8%; in experiment [6] it was 6.43% (active). The growth in experiment [7] is 51.1%; in [8], 35.3%; in experiment [9] it was 32.1%; in [10], 12.9%; in experiment [11], 26.2%; in [12], 36.3%. The growth was 21.8% in experiment [13]; 16.7% in [14]; 7.37% (active) in [15]; 35.4% in [16]; 17.3% in experiment [17]; 33.2% in experiment [18]. Moreover, the growth in experiment [19] is -8.08% (active).
In the case of `Nc1c(C(=O)Nc2ccc(Cl)cc2)sc2nc(-c3cnccn3)cc(-c3cccs3)c12`, the growth in experiment [1] was 40.5%; in experiment [2], 91.2%; in experiment [3] it was 72.9%; in experiment [4] it was 61.5%; in experiment [5], 47.2%; in experiment [6], 59%. Also, the growth in [7] was 12.2%; in experiment [8], 81.5%; in experiment [9], 89.2%; in experiment [10], 62.5%; in [11], -10.3% (active); in experiment [12], 14.2%. The growth in experiment [13] is 49.1%; in experiment [14], 17.9%; in experiment [15], 54.3%; in [16], 76.5%; in [17], 69.5%; in experiment [18], 64.8%. Besides, the growth in experiment [19] is 85.4%.
`N#Cc1nc(-c2ccccc2)oc1S(N)(=O)=O`: the growth in experiment [1] is 21.5%; in experiment [2], 64.9%; in experiment [3], 47.9%; in experiment [4] it was 45.8%; in experiment [5], 110%; in experiment [6], 101%. For the same compound, the growth in [7] is 36.8%; in experiment [8] it was 78.3%; in experiment [9] it was 40.7%; in experiment [10], 27.1%; in experiment [11], 43.8%; in [12], 91.7%. Further, the growth in experiment [13] was 95.3%; in experiment [14] it was 92.6%; in experiment [15], 81.4%; in [16] it was 76.2%; in experiment [17], 66.6%; in experiment [18] it was 69.5%. For the same compound, the growth in [19] was 84.9%.
Consider `O=C(N/N=C/c1ccc(Cl)s1)c1[nH]c2ccc(Br)cc2c1-c1ccccc1`, for which the growth is 6.77% (active) in experiment [1]; 53.4% in experiment [2]; 1.52% (active) in [3]; 71.7% in experiment [4]; 42.1% in experiment [5]; 15.5% in experiment [6]. For the same compound, the growth in experiment [7] was 3.35% (active); in experiment [8], 52%; in [9], 5.47% (active); in experiment [10] it was 15.6%; in [11], 3.1% (active); in [12] it was 28.1%. Besides, the growth in experiment [13] is 33.2%; in experiment [14] it was 16.5%; in experiment [15], 30.2%; in [16] it was -23% (active); in experiment [17], 41.4%; in experiment [18], 61.6%. The growth in [19] is 13.1%.
Turning to `O=C(N/N=C/c1cccs1)c1[nH]c2ccc(Br)cc2c1-c1ccccc1`, the growth was 4.72% (active) in [1]; 58.2% in experiment [2]; 5.46% (active) in [3]; 62.8% in experiment [4]; 35.3% in experiment [5]; 15.9% in [6]. The growth in experiment [7] is 2.22% (active); in [8], 61.2%; in [9] it was 1.81% (active); in [10], 9.74% (active); in experiment [11], -23.3% (active); in experiment [12], 31.4%. In addition, the growth is 32.3% in experiment [13]; 19.1% in experiment [14]; 26.1% in experiment [15]; -36.7% (active) in experiment [16]; 43% in experiment [17]; 60.7% in experiment [18]. Further, the growth in [19] is 20.3%.
Regarding `COc1cc2nc(-c3ccc(C(F)(F)F)cc3)cc(OCCCNCC3CCCO3)c2cc1OC` (configuration not stated), the growth in experiment [1] is 10.2%; in [2] it was -15.6% (active); in [3], 18.2%; in experiment [4], 3.22% (active); in [5] it was 59.5%; in [6], -33.6% (active). Moreover, the growth in [7] is 45.5%; in experiment [8], -38.7% (active); in experiment [9] it was -66.5% (active); in experiment [10], 13.7%; in [11], -7.81% (active); in experiment [12], 8.73% (active). Also, the growth in [13] is 75.3%; in [14], 55.7%; in experiment [15], 45.4%; in experiment [16], 4.75% (active); in experiment [17], -22.1% (active); in [18], -26.8% (active). Moreover, in experiment [19], the growth is 91.7%.
As for `COc1ccc(/C=C2\SC(=Nc3cc(C)on3)NC2=O)cc1`, the growth is 100% in experiment [1]; 95.9% in experiment [2]; 106% in experiment [3]; 102% in experiment [4]; 104% in experiment [5]; 95.2% in [6]. The growth in experiment [7] is 99.3%; in experiment [8] it was 96.7%; in [9], 92.2%; in [10] it was 99.3%; in experiment [11], 108%; in experiment [12], 97%. Moreover, the growth in [13] is 96.4%; in experiment [14] it was 109%; in experiment [15] it was 96.7%; in [16], 99.3%; in [17], 95.1%; in experiment [18] it was 106%. In addition, the growth in experiment [19] is 115%.
